Data from PubChem BioAssay (NCATS).
Results filed as inconclusive are left out. Entries that show only a call come without a potency. Activity calls are given as the source filed them. Calls come from the whole dose curve; as a rule, active = well fitted inhibition curve with a large enough effect; inconclusive = small, poorly fitted or top-dose-only effect; inactive = flat fitted curve, though single readings scatter.

These compounds were tested on Zika virus NS2B-NS3 protease (assay: Primary screen GU AMC qHTS for Zika virus inhibitors (AID 1347154; note: nearly all actives have a fitted effect of over 70% in size)). Conditions: Zika NS2B-NS3 unlinked protease, AMC fluorogenic substrate; series mostly up to 54.1 µM.
Summary of the method: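 Unlinked Zika NS2B hydrophilic domain–NS3 protease complex at 25 nM in 10 mM Tris-HCl pH 8.0, 0.01% Tween 20, with an AMC peptide substrate. Fluorescence change (340/450 nm) over 15 min at room temperature, normalized to controls, fitted to 4-parameter Hill.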
For `Cc1cc(C)nc(NS(=O)(=O)c2ccc(N)cc2)n1`, the Potency was “inactive”. With `NC(N)=NCCN1CCCCCCC1` the activity change, negative = inhibition was -2.2% [at 0.59 µM] (inactive). With `COc1cc(O)cc(O)c1` the Potency was “inactive”. In the case of `Cn1c([N+](=O)[O-])cnc1COC(N)=O`, the Potency is reported as “inactive”. With `CCOc1ccccc1O[C@H](c1ccccc1)[C@H]1CNCCO1` the Potency was “inactive”. `C/C(=C(\CCO)SS/C(CCO)=C(\C)N(C=O)Cc1cnc(C)nc1N)N(C=O)Cc1cnc(C)nc1N` was tested, and the Potency was “inactive”. `CC(=O)N(CC(O)CN(C(C)=O)c1c(I)c(C(=O)NCC(O)CO)c(I)c(C(=O)NCC(O)CO)c1I)c1c(I)c(C(=O)NCC(O)CO)c(I)c(C(=O)NCC(O)CO)c1I` (configuration not stated) was tested, and the Potency was “inactive”. With `CNCc1ccccc1` the Potency was “inactive”. With `Nc1ncnc(Nc2ccccc2)n1` the Potency was “inactive”. `O=S1(=O)OC(c2ccc(O)cc2)(c2ccc(O)cc2)c2ccccc21` was tested, and the Potency was “inactive”. In the case of `OC[C@@H](O)[C@@H](O)[C@H](O)[C@H](O)CO`, the Potency is reported as “inactive”. With `CC(C)(C)NCC(O)COc1cccc2c1CCC(=O)N2` (configuration not stated) the Potency was “inactive”. In the case of `Cc1cc(-n2nc3ccc(Cl)cc3n2)c(O)c(C(C)(C)C)c1`, the Potency is reported as “inactive”. In the case of `O=C(O)COC(=O)Cc1ccccc1Nc1c(Cl)cccc1Cl`, the Potency is reported as “inactive”. In the case of `FC(F)(F)C(Cl)Br` (configuration not stated), the Potency is reported as “inactive”. For `CCN(CC)CCc1nc(-c2ccccc2)no1`, the Potency was “inactive”. `CC1CCc2cc(F)cc3c(=O)c(C(=O)O)cn1c23` (configuration not stated) was tested, and the Potency was “inactive”. `CC(=O)N[C@H]1[C@H]([C@H](O)[C@H](O)CO)OC(C(=O)O)=C[C@@H]1N=C(N)N` was tested, and the Potency was “inactive”. `CCOc1ccc(C(=O)OCCN(CC)CC)cc1` was tested, and the Potency was “inactive”. `O=C(NCC(O)CO)c1c(I)c(C(=O)NCC(O)CO)c(I)c(N(CCO)C(=O)CO)c1I` (configuration not stated) was tested, and the Potency was “inactive”. `COC(=O)c1ccc(O)cc1` was tested, and the Potency was “inactive”. In the case of `CC(C(=O)O)c1ccc2c(c1)Cc1cccnc1O2` (configuration not stated), the Potency is reported as “inactive”. `CC(C)c1cc2c(cc1S(=O)(=O)O)[C@@]1(C)CCC[C@@](C)(C(=O)O)[C@@H]1CC2` was tested, and the Potency was “inactive”. For `O=C(CCBr)N1CCN(C(=O)CCBr)CC1`, the Potency was “inactive”. With `CC(=O)Nc1ccccc1` the Potency was “inactive”. For `O=C(O)CCC(=O)O`, the Potency was “inactive”. For `O=C1c2ccccc2C(=O)C1c1ccc(Br)cc1`, the Potency was “inactive”. In the case of `O=C1c2cccc(O)c2C(=O)c2c(O)cccc21`, the Potency is reported as “inactive”. For `O=C1c2ccccc2S(=O)(=O)N1CCCCN1CCN(c2ncccn2)CC1`, the Potency was “inactive”. `O=C(O)c1cc(=O)c2ccccc2o1` was tested, and the Potency was “inactive”. `COc1ccc(-c2cc(=O)c3c(O)cc(O[C@@H]4O[C@H](CO[C@@H]5O[C@@H](C)[C@H](O)[C@@H](O)[C@H]5O)[C@@H](O)[C@H](O)[C@H]4O)cc3o2)cc1O` was tested, and the Potency was “inactive”. For `CCOc1cc(NC(C)=O)ccc1C(=O)OC`, the Potency was “inactive”. In the case of `O=C(NCCCN1CCOCC1)c1ccc(Cl)cc1`, the Potency is reported as “inactive”. For `Cc1[nH]c(C)c(Cl)c(=O)c1Cl`, the Potency was “inactive”. For `CC(=O)N[C@@H](Cc1ccc(O)cc1)C(=O)O`, the Potency was “inactive”. `O[C@@H]1CO[C@H]2[C@@H]1OC[C@@H]2O` was tested, and the Potency was “inactive”. In the case of `NNc1nnc(NN)c2ccccc12`, the Potency is reported as “inactive”.
